Assay results published in PubChem BioAssay (Tox21).
“And” between values parts separate entries of the source, which are not always exact repeats. Identical values can stand only once. Unmarked numbers belong to inactive results. Records with an inconclusive call do not appear. A call without a number means that no potency is given here. The source made the active and inactive calls. Unless noted, calls follow the shape of the dose curve; as a rule, active = well fitted curve in the direction sought with a large enough effect in the repeat runs; inconclusive = weak or mixed curves; inactive = no such curve, though single readings can be large; an effect the other way counts as inactive or inconclusive.

Tests used:
[1] = qHTS assay for small molecules that induce genotoxicity in human embryonic kidney cells expressing luciferase-tagged ATAD5 (AID 651632); also: nearly all actives have a fitted effect of over 15% in size
Summary of the method: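 Luminescent reporter readout, HEK293T ATAD5-luc line: 16 hr drug exposure (37C, 5% CO2) followed by Amplite, 30 min RT.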

[2] = qHTS assay for small molecule agonists of the p53 signaling pathway - cell viability (AID 651633; calls by dose curve; also: nearly all actives have a fitted effect of over 30% in size; also: potency is read from the fitted curve at half-maximal effect)
Summary of the method: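 p53RE-bla cells, seeded at 4,000 per well and rested 5 h at 37 C/5% CO2, received compounds in DMSO for 16 h at 37 C. CellTiter-Glo was then added, and luminescence was read after 30 min at room temperature to gauge cytotoxicity.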

[3] = qHTS assay for small molecules that induce genotoxicity in human embryonic kidney cells expressing luciferase-tagged ATAD5 - cell viability (AID 651634; calls by dose curve; also: nearly all actives have a fitted effect of over 25% in size; also: potency is read from the fitted curve at half-maximal effect)
Summary of the method: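 Viability read: CellTiter-Fluor fluorescence, 30 min at 37C. Cells: HEK293T, luciferase-tagged ATAD5. Exposure: 15.5 hr, 37C, 5% CO2, compound or DMSO vehicle.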

[4] = qHTS assay for small molecule disruptors of the mitochondrial membrane potential - cell viability (AID 720634; calls by dose curve; also: nearly all actives have a fitted effect of over 20% in size; also: potency is read from the fitted curve at half-maximal effect)
Summary of the method: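 HepG2, 1 hr compound, 37 C. ATP luminescence via CellTiter-Glo, 30 min RT, same well as m-MPI.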

[5] = qHTS assay to test for compound auto fluorescence at 590 nm (red) in HepG2 cells (AID 720674)
Summary of the method: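 Compound auto-fluorescence is scored relative to Rose Bengal sodium, measured at 540/590 nm in live HepG2 cultures after 1 hr compound contact (37 C, 5% CO2).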

[6] = qHTS assay to test for compound auto fluorescence at 535 nm (green) in HepG2 cells (AID 720675)
[7] = qHTS assay to test for compound auto fluorescence at 460 nm (blue) in HEK293 cells (AID 720678)
Summary of the method: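 Measured: blue fluorescence (Ex 405/Em 460 nm) of compound-treated HEK293 cells, incubated overnight at 37C with 5% CO2 and scaled to triamterene equivalents.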

[8] = qHTS assay to test for compound auto fluorescence at 590 nm (red) in HEK293 cells (AID 720679)
Summary of the method: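 Using HEK293 cells at 2,000 per well, the screen added 23 nL of each compound after cell attachment and incubated overnight (37C, 5% CO2). The plate reader then captured red-label fluorescence, Ex/Em 540/590nm.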

[9] = qHTS assay to test for compound auto fluorescence at 535 nm (green) in HEK293 cells (AID 720680)
[10] = qHTS assay to test for compound auto fluorescence at 460 nm (blue) in HEK293 cell free culture (AID 720681); also: potency is read from the fitted curve at half-maximal effect
Summary of the method: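 Test compounds were pinned into cell-free culture medium (DMEM with 10% FBS) and fluorescence was read directly at Ex/Em 405/460 nm. Signals were expressed as fluorescence equivalents of triamterene, with DMSO vehicle as control.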

[11] = qHTS assay to test for compound auto fluorescence at 535 nm (green) in HEK293 cell free culture (AID 720682)
Summary of the method: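 Each library compound, or DMSO control, is added by pintool to medium alone, comprising DMEM and 10% FBS. Emission at 535 nm following 485 nm excitation is quantified against fluorescein.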

[12] = qHTS assay to test for compound auto fluorescence at 590 nm (red) in HepG2 cell free culture (AID 720684)
Summary of the method: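 Measured in medium alone (MEM containing 10% FBS) following pintool addition of compound; emission at 590 nm with 540 nm excitation, referenced to Rose Bengal sodium.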

[13] = qHTS assay to test for compound auto fluorescence at 460 nm (blue) in HepG2 cell free culture (AID 720685)
Summary of the method: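 Compound (23 nL) or DMSO pinned into cell-free MEM with 10% FBS; blue fluorescence read at 405/460 nm excitation/emission, expressed as auto-fluorescence equivalency to triamterene.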

[14] = qHTS assay to test for compound auto fluorescence at 535 nm (green) in HepG2 cell free culture (AID 720686)
[15] = qHTS assay to test for compound auto fluorescence at 460 nm (blue) in HepG2 cells (AID 720687)
Summary of the method: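 Cells (2,000/well in MEM with 10% FBS) attached overnight at 37 C, then were exposed to compound or DMSO for 1 hr at 37 C, 5% CO2. Fluorescence read at Ex/Em 405/460 nm, expressed as triamterene-equivalent signal.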

[16] = molecular target: Glucocorticoid receptor (Homo sapiens) (UniProt P04150); assay: qHTS assay to identify small molecule agonists of the glucocorticoid receptor (GR) signaling pathway (AID 720691; active = well fitted activation curve with a large enough effect in the signal ratio in the repeat runs, not every such curve was filed as active; the % refers to the signal ratio)
Glucocorticoid receptor (Homo sapiens), sequence (P04150 whole entry, looked up): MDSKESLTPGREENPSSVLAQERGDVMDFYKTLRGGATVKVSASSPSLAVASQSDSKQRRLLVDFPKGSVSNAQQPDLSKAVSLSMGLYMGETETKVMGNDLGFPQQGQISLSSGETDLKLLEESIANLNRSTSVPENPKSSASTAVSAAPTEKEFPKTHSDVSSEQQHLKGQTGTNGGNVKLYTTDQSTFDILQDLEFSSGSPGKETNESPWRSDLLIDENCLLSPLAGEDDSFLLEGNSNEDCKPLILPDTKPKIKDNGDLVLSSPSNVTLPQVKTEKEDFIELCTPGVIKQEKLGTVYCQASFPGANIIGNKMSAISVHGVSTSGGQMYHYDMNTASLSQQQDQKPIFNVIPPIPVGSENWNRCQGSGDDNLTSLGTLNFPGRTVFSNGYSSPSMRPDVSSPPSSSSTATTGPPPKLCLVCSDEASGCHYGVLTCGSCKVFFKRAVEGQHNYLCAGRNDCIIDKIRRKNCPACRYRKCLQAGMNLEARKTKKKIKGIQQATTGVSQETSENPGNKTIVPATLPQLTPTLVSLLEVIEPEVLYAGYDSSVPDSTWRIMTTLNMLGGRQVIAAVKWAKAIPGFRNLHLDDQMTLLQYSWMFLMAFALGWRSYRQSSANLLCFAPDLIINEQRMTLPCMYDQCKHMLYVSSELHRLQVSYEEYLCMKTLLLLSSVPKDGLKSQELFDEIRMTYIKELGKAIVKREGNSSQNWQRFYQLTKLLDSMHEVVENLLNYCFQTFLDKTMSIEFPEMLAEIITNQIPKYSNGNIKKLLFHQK
Summary of the method: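 qHTS in GR-bla HeLa cells: 4 h settling at 37 C/5% CO2, 18 h compound incubation at 37 C, 2 h LiveBLAzer B/G FRET substrate at room temperature, fluorescence intensity measured.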

[17] = molecular target: Glucocorticoid receptor (Homo sapiens) (UniProt P04150); assay: qHTS assay to identify small molecule antagonists of the glucocorticoid receptor (GR) signaling pathway (AID 720692; active = well fitted inhibition curve with a large enough effect in the signal ratio in the repeat runs, not every such curve was filed as active; the % refers to the signal ratio)
Summary of the method: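 Inhibition of glucocorticoid signalling is measured in HeLa cells with a GRE-controlled beta-lactamase reporter; cells are co-treated with compound and 5 nM dexamethasone (final) for 18 h before FRET substrate readout.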

[18] = qHTS assay for small molecule disruptors of the mitochondrial membrane potential (AID 720635); also: potency is read from the fitted curve at half-maximal effect
Summary of the method: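 HepG2 cells (2,000/well) attached overnight at 37C, then took compound for 1 hr at 37C, 5% CO2. Mito-MPS dye was added for 30 min; fluorescence was read at 490/535 nm (monomers) and 540/590 nm (aggregates).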

[19] = qHTS assay to test for compound auto fluorescence at 590 nm (red) in HEK293 cell free culture (AID 720683)
Summary of the method: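 Tox21 10K library compounds were pinned into cell-free DMEM with 10% FBS and fluorescence was read at excitation 540 nm. Activity is expressed as Rose Bengal sodium equivalency.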

Structure (SMILES) | Potency [1] | Potency [2] | Potency [3] | Potency [4] | Potency [5] | Potency [6] | Potency [7] | Potency [8] | Potency [9] | Potency [10] | Potency [11] | Potency [12] | Potency [13] | Potency [14] | Potency [15] | Potency [16] | Potency [17] | Potency [18] | Potency [19]
Clc1ccnc(Cl)n1 | inactive | inactive | inactive | inactive | inactive | inactive | inactive | inactive | inactive | inactive | inactive | inactive | inactive | inactive | inactive | inactive | inactive | – | –
CCCCCCCCCCCCCCCC[N+](C)(C)CC | inactive | 26.6 µM (active) and 61.3 µM (active) | 29.8 µM (active) and 24.4 µM (active) | 61.3 µM (active) | inactive | inactive | inactive | inactive | inactive | inactive | inactive | inactive | inactive | inactive | inactive | – | – | 6.68 µM (active) and 27.4 µM (active) | –
S=C([S-])NCCNC(=S)[S-].S=C([S-])NCCNC(=S)[S-].[Mn+2].[Zn+2] | inactive | inactive | inactive | inactive | – | inactive | – | inactive | inactive | inactive | inactive | inactive | inactive | inactive | inactive | inactive | – | – | inactive
COC(=O)c1ccccc1OC | inactive | inactive | inactive | inactive | – | inactive | inactive | inactive | inactive | inactive | inactive | inactive | inactive | inactive | inactive | inactive | – | inactive | inactive
CCCCCCCCCCCCOC(=O)c1ccc(O)cc1 | inactive | inactive | inactive | – | – | inactive | inactive | inactive | inactive | inactive | inactive | inactive | inactive | inactive | inactive | – | – | 3.46 µM (active) | –
CNc1ccc([N+](=O)[O-])cc1 | inactive | inactive | 61.3 µM (active) | inactive | – | inactive | inactive | inactive | inactive | inactive | inactive | inactive | inactive | inactive | inactive | – | – | – | inactive
CN1CCN2c3ccccc3Cc3ccccc3C2C1 (stereo not drawn) | inactive | – | inactive | inactive | inactive | inactive | inactive | inactive | inactive | inactive | inactive | inactive | inactive | inactive | inactive | – | – | – | inactive
O=c1oc2cc(O)ccc2c2oc3cc(O)ccc3c12 | – | inactive | inactive | inactive | – | inactive | – | inactive | inactive | 5.01 µM (active) | inactive | inactive | – | inactive | – | inactive | – | 58.6 µM (active) | inactive
CC(=O)[C@H]1CC[C@H]2[C@@H]3CCC4=CC(=O)CC[C@]4(C)[C@H]3CC[C@]12C | inactive | – | inactive | inactive | inactive | inactive | – | inactive | inactive | inactive | inactive | inactive | inactive | inactive | – | – | – | 19.3 µM (active) | inactive
CC[C@H](C)COC(=O)/C=C/c1ccc(N=Cc2ccc(OC)cc2)cc1 | – | inactive | inactive | – | inactive | inactive | inactive | inactive | inactive | inactive | inactive | inactive | inactive | inactive | inactive | inactive | inactive | 30.6 µM (active) | –
Nc1nc(-c2ccccc2)cs1 | – | inactive | inactive | inactive | inactive | inactive | inactive | inactive | inactive | inactive | inactive | inactive | inactive | inactive | inactive | inactive | – | – | inactive
